The values below come from paper PMC5540273 (PLoS ONE, 2017).

SMILES strings stand for the structures.

Among the test systems are DYRK1B; DYRK2; EGFR; EIF2AK1; EPHA1; EPHA2; EPHA3; EPHA4; EPHA5; EPHA6; EPHA7; EPHA8; EPHB1; EPHB2; EPHB3; EPHB4; EPHB6; ERBB2; ERBB3; ERBB4.
Conditions in all cases: concentration: 1 μM,replicates: in singlicate; n = 1
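Further: KINOMEscan kinase panel screen.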

As to `C[C@@H]1CCN(C(=O)N2CCCC2)C[C@@H]1N(C)c1ncnc2[nH]ccc12`, the “%Inh” value was found to be 0% in the test on DYRK1B; 0% with DYRK2; 0% in the test on EGFR; 23% in the test on EIF2AK1; 1% with EPHA1; 0% with EPHA2. The “%Inh” value was found to be 0% with EPHA3; 16% in the test with EPHA4; 8% in the test on EPHA5; 20% in the test on EPHA6; 0% in the test with EPHA7; 0% in the test with EPHA8. Further, the “%Inh” value in the test on EPHB1 is listed as 0%; in the test with EPHB2 it was 5%; in the test with EPHB3 it was 26%; in the test on EPHB4, 0%; with EPHB6 it was 34%; in the test with ERBB2 it was 10%. The figures for the “%Inh” value in the test on ERBB3 and with ERBB4 were 0% and 7%, respectively.

As for `CC(C)c1nc(-c2cccc(NS(=O)(=O)c3ccccc3)c2)c(-c2ccnc(Nc3ccc4c(c3)CN(C)CC4)n2)s1` [GSK1649598], the “%Inh” value in the test on DYRK1B was determined as 20%; in the test with DYRK2, 23%; in the test with EGFR, 84%; in the test with EIF2AK1, 95.1%; in the test on EPHA1 it was 93.2%; in the test on EPHA2, 33%. The “%Inh” value stood at 44% in the test with EPHA3; 21% in the test with EPHA4; 0% in the test on EPHA5; 66% in the test on EPHA6; 13% in the test with EPHA7; 80% with EPHA8. The “%Inh” value in the test with EPHB1 is recorded as 34%; in the test with EPHB2, 0%; in the test with EPHB3, 0%; with EPHB4, 11%; in the test on EPHB6, 98.5%; in the test with ERBB2, 86%. Besides, the “%Inh” value with ERBB3 is recorded as 97.7%; with ERBB4, 98.8%.

Take `COc1cc2nccc(Nc3ccc(Oc4ccccc4)cc3)c2cc1OC.Cl` [GI261656]: the “%Inh” value with DYRK1B was 18%; in the test with DYRK2 it was 9%; in the test on EGFR it was 88%; in the test on EIF2AK1 it was 0%; in the test with EPHA1, 0%; in the test on EPHA2 it was 5%. For the same molecule, the “%Inh” value in the test with EPHA3, in the test with EPHA4, in the test with EPHA5, with EPHA6, in the test with EPHA7 and with EPHA8 was 0% in each case. Besides, the “%Inh” value worked out at 9% in the test on EPHB1; 0% with EPHB2; 0% with EPHB3; 3% in the test on EPHB4; 90.9% with EPHB6; 80% in the test with ERBB2. Moreover, the “%Inh” value was found to be 99.6% in the test with ERBB3 and 85% in the test with ERBB4.

Take `CC(=O)Nc1nc2cnc(Nc3cc(NC(=O)c4cccc(CC(C)(C)C#N)c4)ccc3C)nc2s1`: the “%Inh” value came out at 31% in the test on DYRK1B; 0% with DYRK2; 0% in the test on EGFR; 30% with EIF2AK1; 0% in the test on EPHA1; 84% with EPHA2. In addition, the “%Inh” value in the test on EPHA3 amounted to 65%; with EPHA4, 54%; with EPHA5 it was 21%; in the test on EPHA6, 38%; in the test on EPHA7, 4%; in the test with EPHA8, 72%. For the same molecule, the “%Inh” value is recorded as 11% in the test with EPHB1; 55% with EPHB2; 13% with EPHB3; 37% with EPHB4; 61% in the test with EPHB6; 42% in the test with ERBB2. The “%Inh” value with ERBB3 is reported as 9%; in the test on ERBB4, 0%.

As to `CN1CCN(CCNc2nc3cc(Oc4ccc(NC(=O)Nc5cc(C(F)(F)F)ccc5F)cc4)ccc3[nH]2)CC1.Cl.Cl` [GW768504], the “%Inh” value in the test on DYRK1B is listed as 15%; in the test with DYRK2, 0%; with EGFR, 0%; in the test on EIF2AK1, 0%; in the test on EPHA1 it was 0%; in the test on EPHA2, 4%. In addition, the “%Inh” value in the test on EPHA3 is 0%; with EPHA4, 28%; with EPHA5, 0%; in the test on EPHA6, 51%; with EPHA7, 0%; in the test on EPHA8 it was 23%. Also, the “%Inh” value with EPHB1 is reported as 17%; in the test on EPHB2 it was 34%; in the test on EPHB3, 14%; in the test on EPHB4, 17%; in the test on EPHB6 it was 25%; in the test with ERBB2 it was 0%. In addition, the “%Inh” value with ERBB3 and in the test on ERBB4 was 0% in each case.

`C[C@@H](Oc1cc(-n2cnc3cc(-c4cnn(C)c4)ccc32)sc1C(N)=O)c1ccccc1Cl` [GSK580432]: the “%Inh” value in the test on DYRK1B is 0%; in the test with DYRK2 it was 21%; with EGFR it was 28%; with EIF2AK1, 15%; in the test with EPHA1, 19%; with EPHA2, 29%. In addition, the “%Inh” value is on record as 20% with EPHA3; 7% with EPHA4; 0% with EPHA5; 28% in the test with EPHA6; 4% with EPHA7; 34% with EPHA8. Besides, the “%Inh” value in the test on EPHB1 came to 29%; in the test with EPHB2 it was 0%; with EPHB3, 16%; with EPHB4 it was 19%; in the test on EPHB6 it was 93.7%; in the test on ERBB2, 0%. For the same molecule, the “%Inh” value in the test on ERBB3 and with ERBB4 was 0% in each case.

With `Cl.Nc1n[nH]c2cc(-c3ccccn3)ccc12` [GSK2189892], the “%Inh” value in the test with DYRK1B stood at 10%; with DYRK2, 22%; with EGFR, 38%; in the test on EIF2AK1, 0%; in the test on EPHA1 it was 7%; in the test with EPHA2, 23%. Moreover, the “%Inh” value in the test with EPHA3 amounted to 0%; in the test on EPHA4 it was 1%; in the test with EPHA5 it was 0%; in the test with EPHA6 it was 0%; in the test with EPHA7 it was 0%; in the test with EPHA8, 0%. For the same molecule, the “%Inh” value is given as 4% in the test with EPHB1; 0% in the test with EPHB2; 4% with EPHB3; 0% with EPHB4; 18% in the test on EPHB6; 9% in the test with ERBB2. The “%Inh” value in the test on ERBB3 and with ERBB4 was 0% throughout.

Consider `Cc1n[nH]c2cc(Nc3ccnc(Nc4cccc(CN5CCOCC5)c4)n3)ccc12` [GW682569], for which the “%Inh” value in the test on DYRK1B is on record as 4%; in the test on DYRK2 it was 25%; with EGFR, 22%; in the test with EIF2AK1, 0%; in the test with EPHA1 it was 52%; with EPHA2, 14%. Besides, the “%Inh” value with EPHA3 is 25%; in the test with EPHA4 it was 17%; with EPHA5, 0%; in the test on EPHA6, 17%; in the test with EPHA7 it was 0%; in the test on EPHA8 it was 9%. Moreover, the “%Inh” value with EPHB1 is recorded as 19%; in the test on EPHB2, 13%; with EPHB3, 12%; in the test with EPHB4, 11%; with EPHB6 it was 87%; in the test with ERBB2, 27%. Further, the “%Inh” value turned out to be 12% in the test with ERBB3 and 43% with ERBB4.
